In all, about 5,000 compounds went through this assay and about 3,900 (78%) were called active. The set was probably picked from earlier hits. The list is a sample of the results. A number with no mark means an inactive call. No stated cut-off is given here; in the data, active means inhibition above about 22%; inactive means the rest.

Drawing on PubChem BioAssay AID624504 (Sanford-Burnham Center for Chemical Genomics, 2012), this text covers inhibition for 59 compounds.

A short description of the experiment: fluorescence retest of MPTP screen hits in isolated mitochondria, single concentration (AID 624504).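 Further: 0% = DMSO vehicle and 100% = positive control.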 The note with it: membrane potential, Rhodamine 123 fluorescence, at 10 µM, stronger effect = higher value.
As to `Cc1cccc(OCCNC(=O)CSc2ccc(C(F)(F)F)cc2[N+](=O)[O-])c1`, the inhibition was 81.3% (active).
On to `CC(=O)c1ccc(NC(=O)Nc2ccc([N+](=O)[O-])cc2C)cc1`, for which the inhibition is 90.3% (active).
With `N#Cc1ccc(C(=O)Nc2nc(-c3cccs3)c(C(=O)C(F)(F)F)s2)cc1`, the inhibition was 109% (active).
On to `O=C(Nc1ccc(C2CC2(Cl)Cl)cc1)c1cccc([N+](=O)[O-])c1` (centres undefined), for which the inhibition is 78.1% (active).
Next, `Cc1nc2c(OCc3cccc(Cl)c3)cccn2c1N(C)CC1CC1`: 107% (active); `CS(=O)(=O)c1sc(C(=O)NC(=S)Nc2ccc(OC(F)(F)F)cc2)c2c1C=CCC2`: 71.2% (active).
On to `CC(C)OCCCNc1ncnc2c1[nH]c1ccc(F)cc12`, for which the inhibition is 110% (active).
Turning to `COc1ccc(Br)cc1C(=O)NC(=S)Nc1cc(-c2nc3ccccc3[nH]2)ccc1C`, the inhibition is 51% (active).
Consider `S=C(Nc1cccc(Cl)c1)Nc1ccc2c(c1)OCCO2`, for which the inhibition was 100% (active).
Turning to `CCc1ccc(Nc2n[n+](-c3ccccc3)c(-c3cccc(Cl)c3Cl)s2)cc1`, the inhibition is 86.2% (active).
Consider `Cc1ccc(C)c(NC(=S)NNC(=S)Nc2ccc(C(C)C)cc2)c1`, for which the inhibition is 85.3% (active).
Take `CC(=O)c1c(C)[nH]c(C(=O)COC(=O)c2cccc(S(=O)(=O)N(C)c3ccccc3)c2)c1C`: the inhibition was 90.1% (active).
As for `C[C@@H](CN1CCC[C@H]1CN1C(N)=NC[C@@H]1Cc1ccccc1)N1C[C@@H](Cc2ccccc2)N(CCCC2CCCC2)C1=N`, the inhibition was 7.61%.
On to `N#CCCN(C(=S)Nc1ccc(Cl)c(Cl)c1)C1CCCCC1`, for which the inhibition is 91.7% (active).
For the compound `O=C(Cc1c(F)cccc1Cl)Nc1ncc([N+](=O)[O-])s1`, the inhibition was 98.1% (active).
As to `COc1ccc(-n2c(C)cc(C(=O)CSc3nnc(-c4cccs4)o3)c2C)cc1`, the inhibition is 83% (active).
Next, `Cn1nccc1NC(=O)Nc1ccc(OC(F)(F)F)cc1`: 73.2% (active).
For `CCCc1nc2c(c(=O)c3ccccc3n2C)c(=O)n1C1CCCCCC1`, the inhibition is 19.4%.
For the compound `Cc1ccc(F)cc1NC(=O)Cc1nn(C)c(=O)c2ccccc12`, the inhibition was 29.6% (active).
In the case of `CC(C)CC(=O)N/C(N)=N/c1nc2ccccc2s1`, the inhibition is 50% (active).
Turning to `O=C(Nc1ccc2ccccc2c1)Nc1ccc2snnc2c1`, the inhibition is 47.9% (active).
For `O=C(/C=C/c1ccc(F)cc1)Nc1cccc(S(=O)(=O)Nc2cccc(C(F)(F)F)c2)c1`, the inhibition was 69.5% (active).
Next, `CCc1cc2c(NC3CCCC3)ncnc2s1`: 59.8% (active).
Regarding `O=C(Cc1ccc(Cl)c(Cl)c1)Nc1ccc(SC(F)F)cc1`, the inhibition was 73.8% (active).
For `O=C(c1ccncc1)N1CCN(S(=O)(=O)c2cc(C(F)(F)F)cc(C(F)(F)F)c2)CC1`, the inhibition is 99.7% (active).
On to `O=C(Nc1nc(-c2ccc3c(c2)OCO3)cs1)c1ccncc1`, for which the inhibition is 42.8% (active).
As for `O=C(Nc1cccc(Cl)c1)Nc1ccccc1NS(=O)(=O)c1cccs1`, the figure is 89.6% (active).
With `Cc1cc(OCCCC(=O)NCCN2C(=O)S/C(=C\c3cccnc3)C2=O)ccc1Cl`, the inhibition is 68.6% (active).
Consider `COc1ccc(NS(=O)(=O)c2ccc(Oc3c(C#N)cccc3C#N)cc2)cc1`, for which the inhibition is 75.8% (active).
For the compound `COc1ccccc1CNc1nc(Nc2ccccc2Cl)c2sccc2n1`, the inhibition is 67% (active).
As for `O=[N+]([O-])c1ccc(NS(=O)(=O)c2ccccc2)c(Cl)c1`, the inhibition was 97.2% (active).
As to `COc1cc(C(=O)Nc2oc(-c3ccccc3)c(-c3ccccc3)c2C#N)cc(OC)c1OC`, the inhibition is 63% (active).
Take `COc1ccc(CNc2ncnc3ccccc23)cc1`: the inhibition is 71.8% (active).
As for `COC(=O)c1sccc1NC(=O)CSc1ccccc1NS(=O)(=O)c1cc(Cl)ccc1Cl`, the inhibition was 90.9% (active).
As for `COc1ccc2c(c1)c(=Cc1ccc(N(C)C)cc1)c1cc(-c3ccccc3)[n+](C)n12`, the figure is 79.7% (active).
Take `Cc1ccc2nnn(Cc3cccc(C(C)(C)C)c3O)c2c1`: the inhibition was 98.9% (active).
Consider `Cc1cc(C)cc(NS(=O)(=O)c2ccc(Oc3ncc(C(F)(F)F)cc3Cl)cc2)c1`, for which the inhibition is 93.4% (active).
For the compound `O=C1c2ccccc2C2=Nc3ccccc3SC(c3ccccc3F)C12` (centres undefined), the inhibition is 59% (active).
For `Brc1ccc(CSc2ccc(-c3ccco3)nn2)cc1`, the inhibition was -1.72%.
On to `O=c1c(-c2ccc3c(c2)OCCO3)c(C(F)(F)F)oc2cc(O)cc(O)c12`, for which the inhibition was 80.7% (active).
Next, `Cn1nccc1C(=O)NC1CCCc2c1cnn2-c1ccccc1F` (centres undefined): 96.6% (active); `CCOC(=O)c1c(NC(=O)CSc2cn(CC)c3ccccc23)sc2c1CCC2`: -4.21%.
Turning to `Cn1nc(C(F)(F)F)c(C(=O)Nc2cccc(C(F)(F)F)c2)c1SCc1ccc(Cl)cc1`, the inhibition is 63.4% (active).
Consider `O=C(Nc1ccccc1)Nc1nnc(COc2ccccc2F)s1`, for which the inhibition was 60.4% (active).
Next, `CN(C)Cc1ccc(F)cc1Sc1cc(Cl)ccc1Cl`: -3.35%; `COc1cc(NC(=O)c2ccccc2NS(=O)(=O)c2ccc(Cl)s2)cc(OC)c1`: 75.8% (active).
Regarding `O=C(NCCOc1ccccc1F)Nc1ccc(Br)cc1`, the inhibition was 71.7% (active).
`O=C(c1ccc(Cl)cc1)c1ccc(OCC(O)CN2CCCCC2)cc1` (centres undefined): the inhibition is -2.35%.
`CN1CCC[C@@H]1CCO[C@](C)(c1ccccc1)c1ccc(Cl)cc1`: the inhibition was -12.2%.
Regarding `O=C(NCCCN1CCN(c2ccc(F)cc2)CC1)Nc1ccc([N+](=O)[O-])cc1`, the inhibition is 89.6% (active).
On to `FC(F)(F)COc1nc(N2CCCCC2)nc(N2CCNCC2)n1`, for which the inhibition was -11.8%.
With `S=C(Nc1cccc(Br)c1)N1CCn2cccc2C1c1cccnc1` (centres undefined), the inhibition was 94.4% (active).
With `O=C(Nc1ccccc1)c1ccccc1NC(=O)C(F)(F)F`, the inhibition was 85% (active).
As for `COc1ccc(Cn2c(=O)sc3ccccc32)cc1OC`, the inhibition was 38.6% (active).
Consider `CC(=O)c1c(C)[nH]c(C(=O)OCC(=O)Nc2sc3c(c2C#N)CCCC3)c1C`, for which the inhibition was 82.4% (active).
For `Oc1c(Br)cccc1/C=N/Nc1c(F)c(F)c(F)c(F)c1F`, the inhibition is 72.3% (active).
Regarding `CN(C)Cc1ccccc1C1(O)c2ccccc2CSc2ccccc21` (centres undefined), the inhibition is -8.88%.
On to `Nc1nnc(SCC(=O)Nc2ccc3nc(SCC(=O)Nc4ccccc4)sc3c2)s1`, for which the inhibition is 77.9% (active).
Turning to `Cc1nc2c(OCc3ccc(Cl)cc3)cccn2c1N(C)Cc1cccs1`, the inhibition is 106% (active).

One may read the inhibition as the relative decrease from the control value, in per cent.
